Among the data in PubChem BioAssay (NCI) are growth values, retold here.

The panel holds about 83,000 compounds, 20% with a hit somewhere; the sample as a whole holds those more often.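 Single-concentration screen, 48 h exposure, 96-well plates. Endpoint: percent growth. Below 10 = active.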 A number with no mark means an inactive call. Activity calls are given as the source filed them.

Test systems include SR leukemia; RPMI-8226 leukemia; OVCAR-8 ovarian; OVCAR-5 ovarian; OVCAR-4 ovarian; SK-OV-3 ovarian; IGROV1 ovarian; OVCAR-3 ovarian; HS 578T breast; T-47D breast; BT-549 breast; MDA-MB-435 melanoma; SW-620 colon; MCF7 breast; HCT-116 colon; HCC-2998 colon; KM12 colon; NCI/ADR-RES ovarian.
Common to all, as to test: NCI-60 one-dose screen, 48 h (100 = growth as untreated, 0 = no growth, -100 = all killed)
Common to all, as to details: 10 µM unless noted

As for `Cn1ncc(CC(=O)O)c1-n1nnc2cc(Cl)ccc2c1=O`, the growth in the test with SR leukemia was 87.6%; in the test with RPMI-8226 leukemia it was 106%; in the test with OVCAR-8 ovarian it was 99.6%; in the test on OVCAR-5 ovarian, 98.1%; in the test on OVCAR-4 ovarian it was 94.6%; in the test on SK-OV-3 ovarian, 111%. In addition, the growth in the test on IGROV1 ovarian was 103%; in the test with OVCAR-3 ovarian it was 114%; in the test on HS 578T breast, 91.5%; in the test on T-47D breast, 102%; in the test on BT-549 breast, 102%; with MDA-MB-435 melanoma, 92.7%. For the same molecule, the growth with SW-620 colon is 103%; in the test on MCF7 breast, 110%; in the test on HCT-116 colon, 99.5%; in the test on HCC-2998 colon it was 107%; in the test on KM12 colon, 102%.

As to `COc1cccc2cc(N(C)c3ncnc4ccccc34)ccc12`, the growth in the test on SR leukemia is 9.25% (active); in the test on RPMI-8226 leukemia, -18.3% (active); in the test on OVCAR-8 ovarian, 6.23% (active); in the test with OVCAR-5 ovarian, 54.3%; in the test with OVCAR-4 ovarian, 34.7%; with SK-OV-3 ovarian it was 33.9%. For the same molecule, the growth is 14.4% in the test on IGROV1 ovarian; 6.13% (active) in the test on OVCAR-3 ovarian; 40.9% in the test with HS 578T breast; 59.1% in the test with T-47D breast; 32.3% in the test on BT-549 breast; 16.6% in the test with MDA-MB-435 melanoma. Besides, the growth was 20.5% in the test with SW-620 colon; 6.28% (active) in the test on MCF7 breast; 8.07% (active) in the test with HCT-116 colon; 21.2% in the test on HCC-2998 colon; 5.11% (active) in the test with KM12 colon.

On to `Oc1ccc(C2OCCO2)c2cccnc12`, for which the growth with SR leukemia is 31.8%; in the test on RPMI-8226 leukemia it was 29.6%; in the test on OVCAR-8 ovarian, 24.6%; in the test on OVCAR-5 ovarian it was 59.3%; in the test with OVCAR-4 ovarian, 15.3%; in the test on SK-OV-3 ovarian it was 93.5%. Further, the growth is 74.2% in the test with IGROV1 ovarian; 4.41% (active) in the test on OVCAR-3 ovarian; 76.4% in the test on HS 578T breast; 26.2% in the test on T-47D breast; 64.2% in the test with BT-549 breast; 49.4% with MDA-MB-435 melanoma. In addition, the growth is 22.3% in the test on SW-620 colon; 7.84% (active) in the test with MCF7 breast; 8.85% (active) with HCT-116 colon; 96.6% in the test with HCC-2998 colon; 72.4% in the test with KM12 colon.

Regarding `CN1C(=O)N(C)C2C1NN=c1s/c(=C\c3ccc(F)cc3)c(=O)n12` (configuration not stated), the growth in the test on SR leukemia is 26.8%; in the test on RPMI-8226 leukemia it was 66.5%; in the test on OVCAR-8 ovarian it was 29.5%; with OVCAR-5 ovarian, 48.6%; with OVCAR-4 ovarian it was 28.6%; with SK-OV-3 ovarian it was 33.1%. For the same molecule, the growth is 11% in the test with IGROV1 ovarian; 7.29% (active) in the test on OVCAR-3 ovarian; 14.8% in the test with HS 578T breast; 13.3% in the test on T-47D breast; 44.2% in the test on BT-549 breast; -19% (active) with MDA-MB-435 melanoma. The growth was 10.2% with SW-620 colon, 4.86% (active) in the test on HCT-116 colon, 57.8% in the test on HCC-2998 colon and 18.9% in the test with KM12 colon.

Consider `Cc1cc2c(c(C)n1)CN(C(=O)Nc1nc(-c3cncs3)ccc1N)C2`, for which the growth with SR leukemia is 95.3%; in the test with RPMI-8226 leukemia, 93.7%; with OVCAR-8 ovarian it was 92.3%; with OVCAR-5 ovarian, 103%; with OVCAR-4 ovarian, 96.7%; in the test on SK-OV-3 ovarian it was 89%. The growth is 103% in the test with OVCAR-3 ovarian; 104% in the test with HS 578T breast; 96.5% with NCI/ADR-RES ovarian; 90.5% with T-47D breast; 102% with MDA-MB-435 melanoma; 107% in the test with SW-620 colon. Further, the growth in the test on MCF7 breast is 89.3%; with HCT-116 colon it was 92.3%; in the test with HCC-2998 colon, 107%; in the test on KM12 colon, 95.8%.

`CC1=C(C(=O)c2ccccc2)C(c2ccc3c(c2)OCO3)NC(=S)N1` (configuration not stated): the growth in the test with SR leukemia is 6.28% (active); with RPMI-8226 leukemia, 44%; with OVCAR-8 ovarian, 46.7%; in the test on OVCAR-5 ovarian, 72.5%; with OVCAR-4 ovarian, 82.3%; in the test with SK-OV-3 ovarian, 51.6%. The growth in the test with OVCAR-3 ovarian is 12.9%; in the test with HS 578T breast it was 23.4%; in the test on NCI/ADR-RES ovarian it was 43.3%; with T-47D breast, 67.9%; with BT-549 breast, 50.6%; in the test with MDA-MB-435 melanoma, -49.5% (active). Moreover, the growth in the test with SW-620 colon is 24.2%; in the test with MCF7 breast it was 22%; in the test on HCT-116 colon it was 20.1%; in the test with HCC-2998 colon it was 62.2%; in the test with KM12 colon, 20%.

With `N#C/C(Sc1nc2sc3c(c2c(=O)n1Cc1ccccc1)CCCC3)=C1/SC=C(c2ccc(Cl)cc2)N1c1ccccc1`, the growth was 25.4% with SR leukemia; 68.3% with RPMI-8226 leukemia; 61.6% with OVCAR-8 ovarian; 83.7% in the test on OVCAR-5 ovarian; 93.5% in the test on OVCAR-4 ovarian; 88.6% in the test with SK-OV-3 ovarian. Also, the growth is 112% in the test on OVCAR-3 ovarian; 75.2% in the test with HS 578T breast; 83.5% with NCI/ADR-RES ovarian; 91.5% with T-47D breast; 101% in the test on BT-549 breast; 109% with MDA-MB-435 melanoma. Moreover, the growth with SW-620 colon is 89.9%; in the test on MCF7 breast it was 82.5%; in the test on HCT-116 colon, 83.5%; in the test on HCC-2998 colon it was 87.2%; in the test on KM12 colon, 95.8%.
